Laboratory results published in PMC7819943, “Rice protein-binding microarrays: a tool to detect cis-acting elements near promoter regions in rice”.
Whole data set: some 68,000 sequences, median “fluorescence intensity (a.u.)” near 9,100, cut for the highest 2% near 16,000. The sample as a whole holds a higher share of the highest values than the screen did.

molecular target: OsWRKY34 (Oryza sativa, UniProt Q0JBA9 1-250); assay: protein-binding microarray (RPBM); PBS, 2% BSA, 51.3 ng/ul salmon testes DNA, 50 uM zinc acetate, 200 nM TF, 25 C, 1 h; high values mean tight binding; conditions: protein: recombinant; tags: N-terminal polyhistidine and DsRed monomer fusion (pET32a); label: CyDye5-dUTP incorporated in the synthesized complementary strand; 3' TTTTT single-stranded linker to array surface; dsDNA, one strand shown
Sequence (Q0JBA9 entry or part of it): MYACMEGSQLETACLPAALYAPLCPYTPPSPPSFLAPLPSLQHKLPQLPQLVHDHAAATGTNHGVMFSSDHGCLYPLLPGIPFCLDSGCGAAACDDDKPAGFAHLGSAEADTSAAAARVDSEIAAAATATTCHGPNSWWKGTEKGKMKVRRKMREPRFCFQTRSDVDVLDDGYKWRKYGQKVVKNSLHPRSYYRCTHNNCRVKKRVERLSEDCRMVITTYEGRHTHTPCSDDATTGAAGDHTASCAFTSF
Summary of the method: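 Binding signal here means per-feature fluorescence intensity in arbitrary units. The values were read on an Axon 4000B scanner after a custom Agilent array, double-stranded by primer extension with Cy5-dUTP, was incubated with 200 nM protein at 25 °C for 1 h in PBS with 2% BSA, salmon testes DNA and 50 µM zinc acetate, then washed. The proteins were transcription factors with an N-terminal polyhistidine tag and DsRed, expressed in E. coli BL21-CodonPlus and purified on Ni–NTA.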

Row | Sequence | binding signal
1 | TAGCACTAAAACGAGAGGCCTTTTGATTTAGATTTTGCCACGGAGTCACCTAGTGCAG | 21900 fluorescence intensity (a.u.)
2 | ACACCATTGACTTTTTAGCATATGTTTAACCGTTTGTCTTCGGAGTCACCTAGTGCAG | 13900 fluorescence intensity (a.u.)
3 | TGATTTTTTGACAAACATTTGACCTTTCGTCTTATTTAAACGGAGTCACCTAGTGCAG | 8620 fluorescence intensity (a.u.)
4 | ACACATATTTATTTTCTCCACTACCACAGAAGGAACTTTTCGGAGTCACCTAGTGCAG | 9140 fluorescence intensity (a.u.)
5 | CGCGAGACAATCTAGCCGTTCTTCATTTTTTTCGCTTTCCCGGAGTCACCTAGTGCAG | 9240 fluorescence intensity (a.u.)
6 | GCTCTCATGGCCTCACACACCGCGCCATTGCCATCGTTTCCGGAGTCACCTAGTGCAG | 17000 fluorescence intensity (a.u.)
7 | TACTTTATCCGCGGCGGGTAGCTGGGGAGGGAGGGGAGGCCGGAGTCACCTAGTGCAG | 22500 fluorescence intensity (a.u.)
8 | GTTATTCAAAACTATAGTTATCTTCCGCCTATTTTTTTATCGGAGTCACCTAGTGCAG | 10600 fluorescence intensity (a.u.)
9 | ATACTTCCTTTCTGTTTCCAGTGTCTCTCTTCATGCACTCCGGAGTCACCTAGTGCAG | 10700 fluorescence intensity (a.u.)
10 | CTACTCCCTCCATTTCGAAATGTTTGACACCGTTGACTTTCGGAGTCACCTAGTGCAG | 13900 fluorescence intensity (a.u.)
11 | CTGTTGTGTTGTGTTGTAATATGATTATGTGGGTGCTTATCGGAGTCACCTAGTGCAG | 8390 fluorescence intensity (a.u.)
12 | GGTCCATCACTCCAAGGTCAGTGCTTTTTTATTTACTCTACGGAGTCACCTAGTGCAG | 14600 fluorescence intensity (a.u.)
13 | AGTTTTATCCTGGGTTTGTGTTTGGTGCTGTTCTTGCGTGCGGAGTCACCTAGTGCAG | 10200 fluorescence intensity (a.u.)
14 | GTAAATTATGTATGACGCGGTTGACTTTTTATTAACGTTTCGGAGTCACCTAGTGCAG | 16800 fluorescence intensity (a.u.)
15 | GTCCGTCTTGTTTTCTCCTGCGTCACAATTGTCCCGTATTCGGAGTCACCTAGTGCAG | 18500 fluorescence intensity (a.u.)
16 | GTGGGAGAGGCCGGCCGAGGGGAGGAGAGGGGAGGGGTGCCGGAGTCACCTAGTGCAG | 10700 fluorescence intensity (a.u.)
17 | CCACAACACCGCAACACACTGTCCTTGCTTCTTCATTGATCGGAGTCACCTAGTGCAG | 8750 fluorescence intensity (a.u.)
18 | GTGTGTGCCTCCTTTTCTCTTCTTCAGTTTTCAACTCAAACGGAGTCACCTAGTGCAG | 9440 fluorescence intensity (a.u.)
19 | TTAAAAAAAAGTCAACGATGATAAATATTTAGAGAGTGAGCGGAGTCACCTAGTGCAG | 13100 fluorescence intensity (a.u.)
20 | AGCATATCAGCCACTCTTTCTTCTTTGTCTTTATCAACTCCGGAGTCACCTAGTGCAG | 8250 fluorescence intensity (a.u.)
21 | AGGGGTGGATGCGCGTGGGCTGGTGGTGGTGGTGGGGATGCGGAGTCACCTAGTGCAG | 19100 fluorescence intensity (a.u.)
22 | CTTCTCCTGCTTGTTTCCTTGTCTTGTGGTGCATCACATCCGGAGTCACCTAGTGCAG | 8810 fluorescence intensity (a.u.)
23 | CCTCGCTCTCCATGGTGGTGGTGGTGGTCAGGTGGTGGGGCGGAGTCACCTAGTGCAG | 18800 fluorescence intensity (a.u.)

Row | Sequence | binding signal
24 | ATATTTTAATGAATGACACTGTTGACTTTTTGACAAACGTCGGAGTCACCTAGTGCAG | 13300 fluorescence intensity (a.u.)
25 | GGCGCCGGGGTGGGGTGGTGCTGGAGCCACCGGAGGAGCGCGGAGTCACCTAGTGCAG | 9730 fluorescence intensity (a.u.)
26 | GTTTGTGTTCTTGGATTGGGTTGGGTTGGGTTGGTGAGGTCGGAGTCACCTAGTGCAG | 17600 fluorescence intensity (a.u.)
27 | ACGATCAGTGTCATCACAGGGCGGCGGGGTTCCTATCCATCGGAGTCACCTAGTGCAG | 13200 fluorescence intensity (a.u.)
28 | GAGATGGATGTGTGGTGATGGCCTAGGATGTGGGATGGATCGGAGTCACCTAGTGCAG | 8160 fluorescence intensity (a.u.)
29 | GGTTTTGCAGGGCGAGGAGGGAGGGGAGGAGGGAAGGATGCGGAGTCACCTAGTGCAG | 15900 fluorescence intensity (a.u.)
30 | ATTTAAAATAGTTTGACTTTGACCAAAGTCAAAACATCTTCGGAGTCACCTAGTGCAG | 13500 fluorescence intensity (a.u.)
31 | CGTTCGCATCCACCACCAGTGCTCCGCCTGCCAGATCCATCGGAGTCACCTAGTGCAG | 9140 fluorescence intensity (a.u.)
32 | TCTCCCTTTCATTTTTATGTATGTTGGAATTATTTTTGTTCGGAGTCACCTAGTGCAG | 8590 fluorescence intensity (a.u.)
33 | TAGCATGACCTTTCACCCATACATATGAGCTACTTCTCTTCGGAGTCACCTAGTGCAG | 9280 fluorescence intensity (a.u.)
34 | GCTTGGATTTTTTTTGTTGCTTTTGGTTGTTGTGATCCCTCGGAGTCACCTAGTGCAG | 11800 fluorescence intensity (a.u.)
35 | AATTCCTGGCTACGCCACTGCTGCTCTATATATCAAGCCGCGGAGTCACCTAGTGCAG | 8080 fluorescence intensity (a.u.)
36 | CAATTGGTTGGGTTTCTTGTGCCTACCTGTGTTTAAGTTCCGGAGTCACCTAGTGCAG | 9160 fluorescence intensity (a.u.)
37 | CAGTGGAGGGTTGGATCGGTGTGTAGGGGCTTAAGTGCAACGGAGTCACCTAGTGCAG | 9610 fluorescence intensity (a.u.)
38 | CCAGTGAATTACATTTTTGCCCGATCCCGTCGCGAACTCCCGGAGTCACCTAGTGCAG | 8750 fluorescence intensity (a.u.)
39 | TAGCTCATTCATGCCTCCATCGGTTGACTTTTTTTTTCTACGGAGTCACCTAGTGCAG | 20500 fluorescence intensity (a.u.)
40 | TTCACACCGTCGTATTTGCCACTTTACTGACGCTCGAAGCCGGAGTCACCTAGTGCAG | 8060 fluorescence intensity (a.u.)
41 | CTCTCTCTGCTCGAGCCCGAGTAGCCCTCGTCGTCATTCTCGGAGTCACCTAGTGCAG | 8950 fluorescence intensity (a.u.)
42 | GTAGTAGGTAGCAGCAGTCTCAAACATGTCTTCTGAGTAGCGGAGTCACCTAGTGCAG | 9420 fluorescence intensity (a.u.)
43 | GTCTTCTCTGTTCTTCTTCAGATGGCGAAAGCTCTCACCACGGAGTCACCTAGTGCAG | 10400 fluorescence intensity (a.u.)
44 | GGCTTCATCACAGCATCCATCGCCGCCGGCCACCACCACCCGGAGTCACCTAGTGCAG | 12700 fluorescence intensity (a.u.)
45 | CGCAGAACACGTTTCCCAAATCTTGTACTACTACGTACTACGGAGTCACCTAGTGCAG | 9170 fluorescence intensity (a.u.)
46 | CGTTGACTTTTTTAAAAGTGTTTGACTGTTCGTCTTTTTTCGGAGTCACCTAGTGCAG | 30500 fluorescence intensity (a.u.)
